# Measurements reported in PubChem BioAssay (NCI).
# About 83,000 compounds went through this panel and 20% of them were active in at least one assay; those are over-represented in the sample as a whole.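 Method: cells in 96-well plates; compound added at one concentration; 48 h incubation; percent growth measured; values under 10 scored active.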 Unmarked numbers belong to inactive results. Active and inactive are the calls of the source.
# Tested on: SK-MEL-2 melanoma
# Assay: NCI-60 one-dose screen, 48 h (100 = growth as untreated, 0 = no growth, -100 = all killed)
# Details: 10 µM unless noted
row,Structure (SMILES),growth
1,Cc1cc(N2CCCCCC2)nc(N2CCN(CC(=O)Nc3ccc4c(ccn4Cc4ccccc4)c3)CC2)n1,52.8%
2,CC1(C)C(=O)/C(=C\c2cccnc2)C[C@]2(C)[C@H]3CC[C@@H]4[C@H]5[C@H](C(=O)/C=C/c6cccnc6)CC[C@]5(C(=O)O)CC[C@@]4(C)[C@]3(C)CC[C@@H]12,-55.1% [100 µM] (active)
3,CCN(CC)CCSC(=O)C(O)(c1ccccc1)C1CCCC1 (configuration not stated),106%
4,O=C(NNc1ccc(-c2ccccc2)nn1)c1ccccc1,107%
5,Cc1cc2c(C(C)C)c(O)c(O)c(C=NCc3ccoc3)c2c(O)c1-c1c(C)cc2c(C(C)C)c(O)c(O)c(C=NCc3ccco3)c2c1O,45.4%
6,c1ccc(-c2nnc(-c3c[nH]c4ncccc34)s2)cc1,103%
7,Cc1ccc(-c2cc(-c3ccc(C)cc3)nc(NCCNc3ccnc4cc(Cl)ccc34)n2)cc1,-72.6% (active)
8,Cn1cc(-c2noc(C(=O)c3cn(C)c4ncccc34)n2)c2ccccc21,107%
9,Cc1cc(NN=C(c2ccc(O)cc2)c2ccc(O)cc2)c([N+](=O)[O-])cc1[N+](=O)[O-],0.57% (active)
10,O=C(C[n+]1ccn(CC(OCc2ccc(Cl)cc2Cl)c2ccc(Cl)cc2Cl)c1)c1ccc(F)cc1 (configuration not stated),-88% (active)
11,COc1cc(-c2nc(SCCC(C)C)nc(Nc3ccc(S(N)(=O)=O)cc3)c2C#N)cc(OC)c1OC,51.4%
12,CC(C)=CCC[C@](C)(O)[C@H]1CC[C@]2(C)[C@@H]1CC[C@@H]1[C@@]3(C)CC[C@H](OC(=O)CCC(=O)O)C(C)(C)[C@@H]3CC[C@]12C,-13.1% [100 µM] (active)
13,C=C(C)[C@@H]1CC[C@]2(C)[C@H](CC[C@@H]3[C@@H]([C@@](C)(O)CCC=C(C)C)CC[C@]32C)[C@@]1(C)CCC(=O)O,-41.6% [100 µM] (active)
14,O=C(CCN1CCCCC1)c1ccc2ccccc2c1,102%
15,O=C(N/N=C/c1c(Cl)cccc1Cl)c1cccc(Nc2ccnc(C(F)(F)F)c2)c1,92.2%
16,CCc1ccc(C2=C/C(=C/c3ccccc3)C(=O)N2CCc2ccc(S(N)(=O)=O)cc2)cc1,104%
17,COc1cc2c(cc1OCCCCCOc1ccc(-n3c(C)nc4ccccc4c3=O)cc1)N=C[C@@H]1CCCN1C2=O,-8.38% (active)
18,CCN(CCO)CCC(=O)c1ccc([N+](=O)[O-])cc1,107%
19,COc1c(B(O)O)cccc1-c1nc2ccc3[nH]ncc3c2c2c1CCC2,58.2%
20,Cc1ccc(-c2cc(O)c(-c3ccc(C)cc3C)cc2O)c(C)c1,91.8%
21,C=C(C)[C@@H]1CC[C@]2(c3ncc(C)o3)CC[C@]3(C)[C@H](CC[C@@H]4[C@@](C)(CCC#N)[C@H](C(=C)C)CC[C@]43C)[C@@H]12,-89.5% [100 µM] (active)
22,Nc1nc(Nc2ccccc2)c2ncn(Cc3ccc4c(c3)OCO4)c2n1,12.2%
23,CC(=O)OC[C@]12CC[C@@H](C(=O)CBr)[C@@H]1[C@H]1CC[C@@H]3[C@@]4(C)CCCNC(C)(C)[C@@H]4CC[C@@]3(C)[C@]1(C)CC2,-80.8% [100 µM] (active)
24,C[C@@H]1C[C@H]2C(=O)O[C@@H](C)[C@H](NC(=O)[C@H](Cc3cc(F)cc(F)c3)NC(=O)Nc3ccc(Cl)cc3F)C(=O)N3C[C@H](O)C[C@H]3C(=O)N3CCN(C)C[C@H]3C(=O)N[C@@H](C)C(=O)N2C1,29.6%
25,COC(=O)C(=Cc1ccccc1[N+](=O)[O-])C(=O)OC,73.5%
26,CC1Cc2c(Cl)ncnc2N(C)c2ccc(Cl)cc21 (configuration not stated),-27.7% (active)
27,CC1(C(=O)O)CCC(N)(C(=O)O)C1(C)C (configuration not stated),110%
